Compound activity: PubChem BioAssay, several laboratories
Hits are enriched below; roughly 1.4% of the tested compounds scored in any of these assays.
GLD-1 RNA inh – GLD-1-TGE RNA interaction inhibition (C. elegans) | Q17339 | purified GLD-1 + fluorescein TGE RNA, fluorescence polarization | inhibition, % at 5.96 µM | 0.44% of 320,000 active | AID 2280;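 active = percent inhibition above a per-plate cutoff, the plate mean of test compounds plus 3 SD, cut at about 30% in these data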;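 also: 0% = DMSO wells with GLD-1 and probe and 100% = wells lacking GLD-1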
EBV gp42 inh – inhibitors of Epstein-Barr virus glycoprotein 42; Q1HVG2; Fluorescence polarization binding assay, mP read-out; inhibition, % (tested at 21.74 µM); 0.42% of 220,000 active; in the data active = inhibition above about 50%
MEX-5 binding – C. elegans MEX-5 TCR-2 RNA binding activity. MEX-5/FITC-TCR2 RNA binding, fluorescence polarization; active compounds read low. activity score (negative = inhibition of binding), % at 10 µM. 0.38% of 300,000 active. AID 1832. Q9XUB2;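 active = inhibition past about -25% in most replicates, and total fluorescence under double the plate's negative control median, limit read from the data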;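 also: 0% = DMSO and -100% = 5 µM competing unlabeled TCR2 RNA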
MCL1 BIM primary – inhibitors of human MCL1 binding to BIM-BH3 peptide; Q07820; inhibition, % at 10.9 µM; 0.68% of 320,000 active; AID 2057; GST-MCL1 / FITC-Bim-BH3 fluorescence polarization;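 active = inhibition above the mean inhibition of all tested compounds plus 3 SD, set per campaign, cut at about 40% in these data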;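 also: 0% = DMSO wells and 100% = unlabeled Bim-BH3 peptide control; higher means more loss of mP so more displacement of Bim peptide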
Bcl-xL primary – inhibitors of human Bcl-xL; 0.7% of 320,000 active; inhibition, % at 10.9 µM; Q07817; GST-Bcl-xL / FITC-Bim BH3 peptide fluorescence polarization;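 active = inhibition above the mean of all tested compounds plus 3 SD, cutoff set per campaign, cut at about 30% in these data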;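 also: 0% = DMSO wells and 100% = unlabeled Bim-BH3 peptide competitor; inhibitors lower millipolarization by displacing the labeled peptide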
Target sequence (Q07817 whole entry, looked up): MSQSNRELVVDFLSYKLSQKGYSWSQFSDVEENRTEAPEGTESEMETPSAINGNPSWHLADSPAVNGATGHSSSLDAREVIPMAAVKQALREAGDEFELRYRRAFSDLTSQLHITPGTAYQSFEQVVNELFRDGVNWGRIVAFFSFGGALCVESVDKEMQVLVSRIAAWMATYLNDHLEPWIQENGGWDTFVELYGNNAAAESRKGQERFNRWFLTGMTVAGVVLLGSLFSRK
E coli Lon inh – E. coli protease La inhibition. P0A9M0. purified E. coli Lon protease, fluorescence polarization. inhibition, % at 7.94 µM. 0.42% of 360,000 active; in the data active = inhibition above about 13%, passing the limit was not always enough;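 also: 0% = enzyme with probe and DMSO and 100% = no enzyme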
eLon confirm – confirmation of E. coli Lon protease inhibitors | shares compounds with E coli Lon inh | 31% of 1,400 active | AID 602230 | inhibition, % at 7.94 µM | purified E. coli Lon, fluorescence polarization; in the data active = inhibition above about 16%;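 also: 0% = enzyme with probe and DMSO and 100% = no enzyme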
The depositor's hits bear a star; / = no result shown.

SMILES	GLD-1 RNA inh	EBV gp42 inh	MEX-5 binding	MCL1 BIM primary	Bcl-xL primary	E coli Lon inh	eLon confirm
COCCOC(=O)c1c(N)n(Cc2ccco2)c2nc3ccccc3nc12	63*	/	/	33	31*	16*	7
CCc1ccc(C(=O)C23CN4CN(CN(C4)C2)C3)cc1	3	-6	1	-4	0	-15	/
CCN(CC)c1ccc(/C=N/c2sc3c(c2C#N)C2CCN3CC2)c(O)c1	-114	46	/	-87	-44	-383	/
COc1ccc2c(c1)NP(=S)(c1ccccc1)N2C (stereo not given)	/	/	/	/	/	53*	3
COCCO[C@H]1CC[C@@]2(C)C(=CCC3C2CC[C@@]2(C)C3CC[C@]2(C)O)C1 (stereo not given in full)	2	/	/	/	/	-12	/
